Results on nine compounds are retold here after PubChem BioAssay (NCATS).

Assay [1] deals with Zika virus NS2B-NS3 protease (linked construct). Put plainly: Primary screen NINDS Rhodamine qHTS for Zika virus inhibitors (AID 1347160). Further: nearly all actives have a fitted effect of over 55% in size. The gist of the method: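 Kinetic fluorescence (Ex 480 nm, Em 540 nm) over 15 min with 1.5 microM Rhodamine110 peptide and 25 nM linked protease.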
A general note: Quantitative high-throughput screening tests each substance at several concentrations.

Assay [2] in a line: Primary qHTS for inhibitors of nuclear receptor binding SET domain protein 2 (NSD2) in an RCH-ACV wild type WT cells (2C) (AID 1645877). Further: nearly all actives have a fitted effect of over 70% in size. Further: potency means the concentration at half of the fitted maximal effect.
In assay [3] the target is Glutathione peroxidase 1 (Homo sapiens) (UniProt P07203). The assay can be described thus: Primary qHTS Assay for Inhibitors of Recombinant Selenoprotein Glutathione Peroxidase 1 (GPX1) (AID 1845191). Further: nearly all actives have a fitted effect of over 65% in size. The gist of the method: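 10 nM GPX1 + cpd, 30 min RT; start w/ 1 mM GSH, 0.5 mM cumene hydroperoxide, 0.5 mM NADPH, 100 nM GR, 0.01% BSA; buffer 50 mM Tris-HCl pH 7.5, 2 mM EDTA, 150 mM NaCl; Fl 340/450, 0 & 15 min.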
Sequence of Glutathione peroxidase 1 (Homo sapiens) (P07203 whole entry, looked up): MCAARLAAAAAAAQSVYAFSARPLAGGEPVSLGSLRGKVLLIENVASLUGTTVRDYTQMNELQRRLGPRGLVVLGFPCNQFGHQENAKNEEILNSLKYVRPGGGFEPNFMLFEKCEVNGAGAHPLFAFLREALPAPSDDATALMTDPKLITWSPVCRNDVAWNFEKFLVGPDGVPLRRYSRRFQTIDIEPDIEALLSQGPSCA

Assay [4] can be described thus: Primary redox qHTS assay for identification of artifact compounds. (AID 1845223).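 Further: 0% = DMSO and 100% = reference compound.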 In short, it runs like this: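 Amplex Red (25 uM) and HRP (250 mU/mL) in HBSS, with compounds for 15 min, then 250 uM DTT for 30 min, room temperature, dark. Fluorescence 525/598 nm read; normalized to DMSO and 10 uM DA3003; Hill fit.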
The test system of assay [5] is HeLa. Put plainly: Primary qHTS to identify gynecologic anti-cancer compounds using libraries of approved drugs and bioactive compounds (AID 1345084). Further: nearly all actives have a fitted effect of over 55% in size. Further: potency means the concentration at half of the fitted maximal effect. The settings on record: Gynecologic cancer cell panel viability, ATPlite luminescence, 48 h; series mostly up to 57.5 µM. In short, it runs like this:
(§1)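 48 h compound exposure at 37 C, 5% CO2; five-point qHTS. ATPlite luminescence readout of cell ATP.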

Assay [6] deals with SKOV3. The description is as above. The settings on record: Gynecologic cancer cell panel viability, ATPlite luminescence, 48 h; series mostly up to 57.5 µM. In short, it runs like this: as §1
Background: Cellular ATP, detected with luciferase, serves as a proxy for viable cell number.

In assay [7] the test system is Zika virus NS2B-NS3 protease (unlinked complex). The assay can be described thus: Primary screen GU Rhodamine qHTS for Zika virus inhibitors: Unlinked NS2B-NS3 protease assay (AID 1347159). Further: on the % scale 0 is the no-effect control and ±100 the full control effect; nearly all actives have a fitted effect of over 60% in size. The gist of the method:
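A qHTS format was used, with compound concentrations ranging up to 114 microM. Each compound was preincubated with 25 nM NS2B-NS3 protease, and the substrate was then added at 1.5 microM. Curves were fitted with a 4-parameter Hill model.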

Assay [8] can be described thus: Primary fluorescence-based thiol-reactive (MSTI) qHTS assay for identification of artifact compounds. (AID 1845221).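 Further: thiol-reactive compounds lower the probe fluorescence signal; nearly all actives have a fitted effect of over 65% in size.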 The gist of the method: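 First, 4 uM MSTI in 2% DMSO/PBS pH 7.4 was dispensed; next, compounds were added; then plates sat 1 h at room temperature without light. Finally, emission at 598 nm was recorded.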
Assay [9] relates to KB-3-1. The assay can be described thus: Cytotoxic Profiling of Annotated Libraries Using Quantitative High-Throughput Screening (AID 1296008). Further: nearly all actives have a fitted effect of over 60% in size. Further: potency means the concentration at half of the fitted maximal effect. On max response: on the % scale 0 is the no-effect control and ±100 the full control effect. The settings on record: Five cell lines viability, CellTiter-Glo ATP luminescence, 48-72 h; max response: stronger effect = lower value. In short, it runs like this: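 Cytotoxicity was measured as CellTiter-Glo ATP luminescence, read after 10 min at room temperature. Compound treatment of the cells lasted 48 or 72 hr at 37 degrees Celsius in a qHTS format.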

Assay [10] addresses Cytochrome P450 2D6 (Homo sapiens) (UniProt P10635). The assay can be described thus: Cytochrome P450 family 2 subfamily D member 6 (CYP2D6) small molecule antagonists: luciferase biochemical (cell-free) qHTS assay (AID 1645840; active means well fitted curve in the direction sought with a large enough effect in the repeat runs; an effect the other way counts as inactive or inconclusive; further: potency means the concentration at half of the fitted maximal effect; nearly all actives have a fitted effect of over 55% in size). In short, it runs like this:
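P450-Glo luminescent screen: recombinant CYP2D6 enzyme–proluciferin substrate mix preincubated with compound 10 min at room temperature, then NADPH regeneration added for 1 h at room temperature. Detection reagent added for 20 min; luciferin light read as relative luminescence units.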

The target of assay [11] is Cytochrome P450 2C9 (Homo sapiens) (UniProt P11712). The assay can be described thus: Cytochrome P450 family 2 subfamily C member 9 (CYP2C9) small molecule antagonists: luciferase biochemical (cell-free) qHTS assay (AID 1645842; active means well fitted curve in the direction sought with a large enough effect in the repeat runs; an effect the other way counts as inactive or inconclusive; further: nearly all actives have a fitted effect of over 55% in size; further: potency means the concentration at half of the fitted maximal effect). In short, it runs like this: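 Luminescence, after 20 min with luciferin detection reagent, reflected CYP2C9 turnover during a 1 h NADPH-driven reaction at 37C. Enzyme-substrate mix contained 0.4% bovine serum albumin and was preincubated with compound 10 min at room temperature.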
Sequence of Cytochrome P450 2C9 (Homo sapiens) (P11712 whole entry, looked up): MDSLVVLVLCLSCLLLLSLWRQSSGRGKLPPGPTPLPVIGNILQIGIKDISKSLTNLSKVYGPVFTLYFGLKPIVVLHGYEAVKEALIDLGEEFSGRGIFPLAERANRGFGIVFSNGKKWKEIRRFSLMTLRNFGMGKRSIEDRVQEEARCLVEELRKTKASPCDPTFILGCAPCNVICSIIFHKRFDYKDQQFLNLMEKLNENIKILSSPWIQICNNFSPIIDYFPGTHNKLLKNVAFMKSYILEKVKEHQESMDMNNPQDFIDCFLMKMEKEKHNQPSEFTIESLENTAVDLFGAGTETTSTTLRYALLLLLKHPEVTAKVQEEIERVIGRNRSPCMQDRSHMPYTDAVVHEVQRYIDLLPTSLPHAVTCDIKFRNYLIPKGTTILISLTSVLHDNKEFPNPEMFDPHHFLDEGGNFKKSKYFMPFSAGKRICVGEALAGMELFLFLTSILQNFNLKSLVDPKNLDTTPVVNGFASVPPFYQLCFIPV

Assay [12] in a line: Cytotoxicity counterscreen for inhibitors of SARS-CoV-2 cell entry (AID 1645845; calls by dose curve; further: nearly all actives have a fitted effect of over 50% in size). In short, it runs like this:
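48 h compound treatment (after 1 h preincubation), HEK293-ACE2 cells, 37 C/5% CO2; ATP luminescence endpoint; normalized to cell wells and media blanks.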

In assay [13] the test system is CRL-7250. Put plainly: qHTS assay to identify novel small-molecules to repurpose for Merkel cell carcinoma treatment (AID 1296009). Further: nearly all actives have a fitted effect of over 60% in size. The settings on record: MCC and control cell lines, CellTiter-Glo viability, 72 h; series mostly up to 92 µM. In short, it runs like this:
(§2)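 After compound transfer in DMSO, plates were kept 72 hr at 37 degree celsius. Luminescent ATP signal from CellTiter-Glo served as viability measure, normalized against DMSO and no-cell controls.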

The test system of assay [14] is HACAT. Described as above. The settings on record: MCC and control cell lines, CellTiter-Glo viability, 72 h; at 44.8 µM (top of the series) unless noted. The gist of the method:
as §2

Assay [15] relates to NIH3T3. The description is as above. The settings on record: MCC and control cell lines, CellTiter-Glo viability, 72 h; at 44.8 µM (top of the series) unless noted. The gist of the method:
as §2

The nature of assay [16]: P-glycoprotein substrates identified in KB-3-1 adenocarcinoma cell line, qHTS therapeutic library screen (AID 1346986). Further: nearly all actives have a fitted effect of over 60% in size. The gist of the method:
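Counter-screen: cherry-picked hits retested in the KB pair and in HEK-293 pcDNA/MDR-19 cells ± tariquidar. Primary screen used 72 h CellTiter-Glo viability in KB-3-1 and KB-8-5-11.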

Records with an inconclusive call do not appear. Active and inactive are the calls of the source. Unless noted, the call rests on the fitted dose curve; in most records, active means well fitted curve in the direction sought with a large enough effect; inconclusive means small, poorly fitted or top-dose-only effect, or another doubt; inactive means no such curve, though single readings can be large; an effect the other way counts as inactive or inconclusive.

Sequence of Cytochrome P450 2D6 (Homo sapiens) (P10635 whole entry, looked up): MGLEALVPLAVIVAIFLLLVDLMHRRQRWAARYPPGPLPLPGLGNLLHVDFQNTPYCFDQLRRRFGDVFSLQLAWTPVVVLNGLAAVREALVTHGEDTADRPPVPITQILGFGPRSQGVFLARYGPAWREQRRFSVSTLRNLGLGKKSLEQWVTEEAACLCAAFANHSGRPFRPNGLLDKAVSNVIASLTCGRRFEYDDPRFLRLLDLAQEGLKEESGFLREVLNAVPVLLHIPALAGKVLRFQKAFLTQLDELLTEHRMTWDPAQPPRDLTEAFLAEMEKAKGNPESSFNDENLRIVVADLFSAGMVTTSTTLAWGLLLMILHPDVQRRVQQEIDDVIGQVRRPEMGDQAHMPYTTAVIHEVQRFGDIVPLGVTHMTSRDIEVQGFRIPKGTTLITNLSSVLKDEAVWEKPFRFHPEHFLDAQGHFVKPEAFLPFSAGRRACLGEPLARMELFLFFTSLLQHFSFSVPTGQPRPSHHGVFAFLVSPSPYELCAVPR

As for `C=C1C(=O)CC2OC2(C)CC2OC(=O)C(=C)C2C(O)C1OC(=O)/C(C)=C\C` (configuration not stated), the Potency result in assay [1], in assay [3], in assay [4], in [5] and in [6] was “inactive” in each case. In addition, the Potency in assay [2] is 2.01 µM (active).

With `COc1cc(O)c2c(c1)CCC[C@@H](O)[C@H](O)C(=O)/C=C\C[C@H](C)OC2=O`, the Potency entry in assay [7], in assay [1], in assay [3], in assay [8] and in assay [5] was “inactive” each time. Also, the Potency in [2] was 4.5 µM (active).

In the case of `CC1=CC2OC3CC(O)[C@](C)([C@@]2(C)C(O)C1=O)[C@]31CO1` (some centres not stated), the Potency result in assay [1], in assay [3], in assay [8] and in [4] was “inactive” each time. The Potency was 4.09 µM (active) in assay [2] and 7.31 µM (active) in assay [9].

Regarding `COC1CCCC(C)OC(=O)Cc2cc(O)cc(O)c2C(=O)C1` (configuration not stated), the Potency entry in assay [7], in assay [3] and in assay [4] was “inactive” throughout. For the same compound, the figures for the Potency in assay [2] and in assay [9] were 3.19 µM (active) and 4.04 µM (active), respectively.

In the case of `CN1CCC2=C(C1)c1ccccc1Cc1ccccc12`, the Potency entry in assay [7], in [1], in assay [11], in [12], in assay [8] and in assay [13] was “inactive” in each case. For the same compound, the Potency result in assay [5] and in assay [6] was “inactive” in each case. Moreover, the Potency in assay [10] is 477 nM (active). Also, the max response in [9] is -19% (inactive). The call in assay [14] was inactive.

Take `C=C(C)[C@@]12O[C@@H]1[C@@]1(C)C(=CC2=O)CC[C@@H](OC(C)=O)[C@@H]1C`: the Potency in [2] is 3.25 µM (active); in assay [9], 13 µM (active); in [6], 3.16 µM (active). In addition, the Potency entry in assay [3], in [8] and in assay [4] was “inactive” in each case.

For the compound `COc1ccc2c(c1)c(CCN(C)C)cn2S(=O)(=O)c1ccccc1`, the Potency result in assay [7], in assay [8], in assay [4] and in [6] was “inactive” each time. For the same compound, the Potency in [10] was 1510 nM (active); in [11] it was 15.1 µM (active). For the same compound, the max response in [9] is -1.74% (inactive). The call in [14] and in assay [15] was inactive.

For `CN1CCCCC1Cn1cc(C(=O)c2cc([N+](=O)[O-])ccc2I)c2ccccc21` (configuration not stated), the Potency result in assay [1], in [2], in assay [3], in assay [4], in [5] and in [6] was “inactive” each time. Moreover, in assay [9], the max response is 6.42% (inactive). The compound was called inactive in assay [14] and in assay [15].

Take `C[C@]12CC[C@H](O)C[C@@H]1CC[C@@H]1[C@@H]2CC[C@]2(C)C(=O)CC[C@@H]12`: the Potency result in assay [16], in assay [7], in [1], in assay [2], in assay [3] and in [8] was “inactive” throughout. Further, the Potency entry in [5] and in [6] was “inactive” each time. For the same compound, the outcome in assay [9] was inactive.
